# Measured values from paper PMC5540273 (PLoS ONE, 2017).
# Tests used:
# Conditions in all cases: concentration: 1 μM, replicates: in singlicate; n = 1
# HASPIN = test system: T1, HASPIN
# T1 construct: gene GSG2
# HCK = test system: HCK
# HIPK1 = test system: HIPK1
# HIPK2 = test system: HIPK2
# HIPK3 = test system: HIPK3
# HIPK4 = test system: HIPK4
# HPK1 = test system: HPK1
# HUNK = test system: HUNK
# ICK = test system: ICK
# IGF1R = test system: IGF1R
# IKK-alpha = test system: T2, IKK-alpha
# T2 construct: gene CHUK
# IKK-beta = test system: T3, IKK-beta
# T3 construct: gene IKBKB
# IKK-epsilon = test system: T4, IKK-epsilon
# T4 construct: gene IKBKE
# INSRR = test system: INSRR
# INSR = test system: INSR
# IRAK1 = test system: IRAK1
# IRAK3 = test system: IRAK3
# IRAK4 = test system: IRAK4
# ITK = test system: ITK
# [1] = test system: JAK1(JH1domain-catalytic)
# 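Also: KINOMEscan kinase panel screen.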
Compound,%Inh (HASPIN),%Inh (HCK),%Inh (HIPK1),%Inh (HIPK2),%Inh (HIPK3),%Inh (HIPK4),%Inh (HPK1),%Inh (HUNK),%Inh (ICK),%Inh (IGF1R),%Inh (IKK-alpha),%Inh (IKK-beta),%Inh (IKK-epsilon),%Inh (INSRR),%Inh (INSR),%Inh (IRAK1),%Inh (IRAK3),%Inh (IRAK4),%Inh (ITK),%Inh [1]
Nc1ncnc2c1nc(-c1ccccc1)n2-c1ccccc1 [SKF-97293],38%,27%,7%,16%,35%,9%,21%,0%,19%,12%,50%,44%,12%,16%,7%,39%,40%,10%,8%,0%
Cl.NC(=O)c1cccc(Nc2nccc(Nc3ccc(Oc4c(Cl)cccc4Cl)c(Cl)c3)n2)c1 [GW659009],0%,77%,0%,11%,2%,4%,0%,0%,0%,0%,0%,0%,0%,0%,0%,0%,90%,0%,98.7%,9%
Cl.c1ccc(-c2ccc3c(Nc4ccc5[nH]ncc5c4)ccnc3c2)nc1 [GW440137],6%,16%,62%,47%,51%,0%,23%,9%,0%,12%,10%,15%,17%,0%,15%,18%,26%,12%,7%,26%
O=C(Nc1cccc(-c2nn3ncccc3c2-c2ccnc(Nc3ccccc3)n2)c1)c1c(F)cccc1F [GSK198271],0%,99.3%,0%,0%,9%,28%,43%,3%,0%,24%,0%,0%,0%,0%,28%,0%,0%,11%,12%,5%
COc1cc(Nc2ncc3c(C)nc(-c4cc5ccccc5[nH]4)n3n2)cc(OC)c1OC [GW869516],0%,16%,79%,0%,0%,17%,2%,0%,0%,0%,0%,0%,0%,53%,4%,2%,20%,0%,43%,0%
COc1ccc(Nc2nccc(N3CCC(NC(=O)Nc4cccc(OC)c4)C3)n2)cc1 (stereo not shown) [GSK1379742],10%,0%,0%,28%,19%,0%,56%,24%,0%,0%,24%,19%,0%,0%,0%,0%,15%,6%,11%,12%
Nc1ncc(-c2ccc3nccc(-c4ccncc4)c3c2)cc1S(=O)(=O)N1CCOCC1 [GSK1627798],50%,0%,37%,15%,25%,76%,49%,0%,36%,35%,21%,9%,11%,15%,35%,31%,73%,16%,11%,3%
CSc1cccc2c(-c3ccncn3)c(-c3ccc(F)cc3)nn12 [GW514786],17%,0%,9%,0%,10%,32%,21%,8%,0%,19%,0%,0%,5%,3%,10%,10%,24%,0%,10%,1%
COc1cc2c(cc1OCCN1CCNCC1)ncc1c3ccc(C#N)cc3[nH]c21,93.5%,3%,95.2%,99.8%,91.9%,54%,0%,0%,48%,0%,46%,32%,61%,3%,0%,95.7%,88%,99.7%,23%,0%
Cc1ccc(C(=O)N2CC[C@@H](O)C2)cc1-n1c(C)cc(OCc2ccc(F)cc2F)c(Br)c1=O,0%,66%,11%,0%,0%,0%,0%,0%,0%,0%,0%,0%,0%,0%,0%,0%,0%,0%,0%,0%
Clc1ccc(-c2nn3ncccc3c2-c2ccnc(Nc3ccc4c(c3)OCCO4)n2)cc1 [GW829116],0%,54%,14%,0%,0%,0%,0%,50%,0%,0%,0%,0%,17%,0%,0%,0%,0%,0%,0%,0%
c1ccc(-c2cnc3nccnn23)cc1 [AH20685],0%,0%,0%,0%,0%,0%,37%,0%,0%,31%,49%,1%,5%,0%,24%,0%,1%,8%,2%,0%
C[C@@H](Oc1cc(-n2cnc3cc(-c4ccnc(NCCS(C)(=O)=O)c4)ccc32)sc1C(N)=O)c1ccccc1Cl [GSK907232],26%,34%,0%,0%,7%,20%,87%,0%,19%,0%,2%,15%,0%,2%,0%,36%,0%,13%,21%,0%
O=C(Nc1cccc(Oc2ccc3nc(NC(=O)C4CC4)cn3n2)c1)c1ccccc1C(F)(F)F,0%,69%,28%,0%,0%,1%,10%,0%,0%,0%,0%,0%,0%,0%,0%,0%,5%,0%,0%,8%
CC(=O)Nc1nc2cnc(Nc3cc(NC(=O)c4cccc(C5(C#N)CC5)c4Cl)ccc3C)nc2s1,0%,53%,27%,0%,0%,6%,1%,12%,0%,0%,7%,6%,0%,0%,0%,10%,24%,21%,0%,17%
O=C(O)C(F)(F)F.O=C(O)C(F)(F)F.O=c1[nH]ccc2nc(N[C@@H]3CCCNC3)nc(Nc3ccc(S(=O)(=O)N4CCOCC4)cc3)c12 [GSK2177277],81%,92.6%,83%,92.9%,97.2%,54%,98.2%,0%,88%,90.8%,100%,98.1%,75%,99.2%,97.6%,99.6%,22%,83%,86%,99%
Cl.c1ccc(-c2ccc3c(Nc4ccc5[nH]ccc5c4)ccnc3c2)nc1 [GW440138],23%,19%,0%,0%,0%,0%,10%,0%,0%,40%,17%,8%,19%,0%,0%,28%,0%,3%,0%,12%
O=C(Nc1n[nH]c2cc(-c3ccoc3)ccc12)C1CC1 [SB-738481],27%,0%,57%,65%,58%,46%,7%,0%,94.8%,0%,0%,0%,0%,0%,0%,0%,0%,0%,0%,0%
Cl.Cl.NCC(C(=O)Nc1cc(Br)c(-c2ccnc3[nH]ccc23)s1)c1ccccc1 (stereo not shown) [GSK1269851],97.6%,29%,48%,0%,55%,81%,41%,0%,33%,16%,44%,34%,0%,0%,0%,81%,34%,26%,12%,2%
CC(=O)N1CCN(c2ccc(Nc3nccc(-c4sc(C(C)C)nc4-c4cccc(NS(=O)(=O)c5cccc(Cl)c5)c4)n3)cn2)CC1 [GSK1660437],0%,83%,40%,5%,35%,82%,36%,0%,0%,0%,0%,0%,20%,25%,8%,0%,0%,0%,20%,0%
